Measured values: PubChem BioAssay AID485344 (National Center for Advancing Translational Sciences (NCATS), 2010)
About 6,900 (2%) of roughly 340,000 compounds were called active. The entries come from a sample that favours actives as a whole. Unmarked numbers belong to inactive results. Rule as the data show it: active = inhibition above about 30%; inactive = below that, where a call was filed.

Molecular target: D(2) dopamine receptor (Homo sapiens) (UniProt P14416)
Test: HTS Assay for Allosteric Antagonists of the Human D2 Dopamine Receptor: Primary Screen for Antagonists; also: 0% is about no effect
Conditions: HEK293 TREx D2 cells, calcium flux, dopamine EC80; at 10 µM; hits give high values
How it was run: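 Dopamine at EC80 is the agonist stimulus; test compounds precede it by 180 s. Calcium flux read kinetically in a force-coupled, inducible HEK293 T-REx D2 cell line.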

D(2) dopamine receptor (Homo sapiens), sequence (P14416 whole entry, looked up): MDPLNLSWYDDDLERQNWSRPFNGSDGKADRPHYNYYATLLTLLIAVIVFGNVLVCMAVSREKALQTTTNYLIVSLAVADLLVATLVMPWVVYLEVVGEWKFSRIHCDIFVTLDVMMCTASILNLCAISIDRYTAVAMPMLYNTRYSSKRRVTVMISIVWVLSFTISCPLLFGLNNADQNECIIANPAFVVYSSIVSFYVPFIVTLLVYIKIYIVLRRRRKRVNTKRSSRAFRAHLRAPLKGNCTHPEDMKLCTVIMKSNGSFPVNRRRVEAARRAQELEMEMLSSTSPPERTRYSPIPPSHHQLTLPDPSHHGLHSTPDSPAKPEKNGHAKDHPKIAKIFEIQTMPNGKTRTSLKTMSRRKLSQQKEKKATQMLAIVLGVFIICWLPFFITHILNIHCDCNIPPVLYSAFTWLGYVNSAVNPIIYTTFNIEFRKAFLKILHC

| SMILES | inhibition |
| --- | --- |
| CCO[C@H]1OC(C(=O)N2CCCCCCC2)=C[C@@H](c2ccc(C(F)(F)F)cc2)[C@@H]1CCCO | 30.3% (active) |
| CC1CC1C(=O)OCC(=O)Nc1cccc(F)c1 (stereo not drawn) | 17.3% |
| CCOC(=O)c1sc2nc(SC)nc(-c3ccccc3)c2c1N | 30.8% (active) |
| COc1ccc(Cl)cc1NC(=O)NC(C)C(C)(C)C (stereo not drawn) | 34.2% (active) |
| Cc1nc2ccccc2c(=O)n1NC(=O)c1ccc(Cl)c([N+](=O)[O-])c1 | 11.3% |
| Cn1c(C(=O)NCCc2ccsc2)cc2c(=O)n(C)c3ccccc3c21 | -0.277% |
| O=C(NC1CCCC1)c1cc(-c2ccccc2)on1 | 37.6% (active) |
| Cc1ccc(S(=O)(=O)NCCNC(C)c2ccc(Br)cc2)cc1 (stereo not drawn) | -7.75% |
| COc1ccc(OC)c(Nc2nc(-c3ccc(O)c(O)c3)cs2)c1 | -3.66% |
| COc1ccccc1NC(=O)COc1ccc(C(=O)OCC(=O)N(C(C)C)C(C)C)cc1OC | 11.9% |
| CCOC(=O)c1c(Cc2ccc(Cl)cc2)c[nH]c1C | -4.64% |
| Cc1ccc(S(=O)(=O)NCCC(=O)NC2CCN(Cc3ccccc3)CC2)cc1 | 27.4% |
| NS(=O)(=O)c1ccc(NC(=O)COC(=O)c2ccco2)cc1 | 38.5% (active) |
| Cc1ccc(-c2csc(NC(=O)C3=COCCO3)n2)cc1C | 1.39% |
| CCC(C)(C)NC(=O)CN(C(=O)C(=O)Nc1ccc2c(c1)OCCO2)C(C)(C)CC | -4.87% |
| O=C1c2ccccc2S(=O)(=O)N1CC(O)Cn1c2ccccc2c2ccccc21 (stereo not drawn) | 26.9% |
| c1ccc2cc(OCCN3CCCC3)ccc2c1 | 6.73% |
| Cc1ccc(C(=O)OCC(=O)Nc2ccc(Cl)cn2)cc1S(=O)(=O)N1CCOCC1 | -15.2% |
| Nc1nc(SCc2ccc([N+](=O)[O-])cc2)c2ncn(C3OC(CO)C(O)C3O)c2n1 (stereo not drawn) | 36.3% (active) |
| Cc1ccccc1NC(=O)Cc1nc(COC(=O)c2ccc(C(F)(F)F)cc2)cs1 | 2.02% |

| SMILES | inhibition |
| --- | --- |
| CC(OC(=O)CNC(=O)c1ccc(Cl)c([N+](=O)[O-])c1)C(=O)NCc1ccco1 (stereo not drawn) | 26.5% |
| COC(=O)c1ccc(NC(=O)C(C)N2C(=O)c3ccccc3C2=O)cc1 (stereo not drawn) | 4.17% |
| C#CCOCCOCCOCCNc1nc(N2CCN(C(=O)Cn3cc(CCCCN)nn3)CC2)nc(N2CCN(C(=O)[C@H](CCCCN)n3cc(CCC(=O)O)nn3)CC2)n1 | -10.9% |
| COc1cc(CC(=O)N/N=C/c2ccccc2)c([N+](=O)[O-])cc1OC | 77% (active) |
| O=C1COc2ccc(C(=O)CSc3ccc(Br)cc3)cc2N1 | 11.8% |
| CN(CC(=O)NC1CCCCC1)S(=O)(=O)c1ccc(Br)s1 | 3.02% |
| O=C(/C=C/c1ccccc1[N+](=O)[O-])OCC(=O)N1CCCC1 | 4.52% |
| CC(C)(C)OC(=O)N[C@H](C(=O)OC(C)(C)C)c1ccc(Br)cc1 | -2.43% |
| COc1ccc(Cc2nnnn2CC(=O)O)cc1 | 35.2% (active) |
| Cc1ccc(OCC(=O)Nc2ccccc2C(=O)NC2CC2)cc1 | -3.15% |
| CN(CC(=O)Nc1ccc(F)c(F)c1F)C(=O)Cn1cnc2c1c(=O)n(C)c(=O)n2C | 2.66% |
| O=C(CSc1nnc(N2CCOCC2)n1-c1cccc(F)c1)N1CCN(c2ccccn2)CC1 | 4.3% |
| Cc1cccc(-n2c(Cc3cc(=O)[nH]c(=O)[nH]3)nnc2SC(C)C)c1 | -16% |
| O=C(c1ccco1)N1CCN(CCOc2ccccc2)CC1 | 61.7% (active) |
| CN1CCC(N(C)S(=O)(=O)c2ccc(NC(=O)c3cccc(C#N)c3)cc2)CC1 | -21.6% |
| O=C(Cc1ccccc1)NCc1ccc(F)cc1 | 7.68% |
| Cc1ccc2nc(NC(=O)C3CSC4(C)CCC(=O)N34)sc2c1 (stereo not drawn) | -20% |
| Cc1ccc(N2CC(C(=O)NCCS(=O)(=O)N3CCN(c4ccccc4)CC3)CC2=O)cc1 (stereo not drawn) | 8.52% |
| COc1ccc(CN2CCNC(=O)C2CC(=O)NCc2cn[nH]c2-c2ccccc2)c(F)c1 (stereo not drawn) | -65.2% |
| CCN(CC)S(=O)(=O)c1ccc(CNC(=O)CN2C(=O)NC3(CCc4ccccc43)C2=O)cc1 (stereo not drawn) | -6.28% |

| SMILES | inhibition |
| --- | --- |
| CCCCCCOc1ccc(OC(=O)c2cccnc2)cc1 | 3.26% |
| Cc1ccc([C@@H]2CC=C(C(=O)O)[C@H](c3cccc(Cl)c3)N2S(=O)(=O)c2ccc(C)cc2)cc1 | 10.4% |
| O=C(N/N=C/c1coc2ccccc2c1=O)c1cc2ccccc2o1 | -7.75% |
| COc1ccc(S(=O)(=O)N2CCOCC2)cc1NC(=O)c1ccc(OCC(C)C)c(OC)c1 | -9.24% |
| Nc1c(N(CCCO)C(=O)C2CCCC2)c(=O)[nH]c(=O)n1Cc1ccccc1 | 10.6% |
| O=C(COc1ccc([N+](=O)[O-])cc1)Nc1cccc(C(=O)Nc2ccccc2C(=O)O)c1 | 52% (active) |
| COc1ccccc1CNC(=O)COC(=O)c1sc(C)nc1C | 16.2% |
| CC(=O)C[C@@H](O)CC(=O)[C@H]1OC(=O)CCCCCCc2ccccc21 | 3.89% |
| CN(C)CCn1c2c(c(SCC(=O)NCc3ccccc3)nc1=O)CCC2 | -8.18% |
| O=C1C=C(c2cccc(Br)c2)C[C@@H](c2ccc(F)cc2)C1 | -5.1% |
| CC1CC(=O)Nc2ccccc2N1C(=O)COc1ccc2cc(Br)ccc2c1 (stereo not drawn) | -5.97% |
| C#CCOCCOCCOCCNc1nc(N2CCN(C(=O)CCCCCCCCCCNC(=O)Cn3cc(CCCCCN)nn3)CC2)nc(N2CCN(C(=O)CCCCCCCCCCNC(=O)[C@H](CO)n3cc(CCCSC)nn3)CC2)n1 | 1.73% |
| Cc1cc(C)n2nc(C(=O)Nc3cccc(S(=O)(=O)N4CCOCC4)c3)nc2n1 | 7.16% |
| COc1ccc2cc(C3=CC(=O)C[C@H](c4ccc5c(c4)OCO5)C3)ccc2c1 | 13.1% |
| CCOc1ccc(-c2nc(N)ncc2-c2ccccc2OC)c(O)c1 | 34.9% (active) |
| Cc1ccc(C(=O)Nc2ncccc2C)cc1S(=O)(=O)N1CCOCC1 | -29.3% |
| CS(=O)(=O)N1CCC(C(=O)N2CCN(c3ccccc3)CC2)CC1 | 47.3% (active) |
| COC(=O)CCNc1ccc2c(c1)OCCO2 | 0.987% |
